PubChem BioAssay AID624330 (Southern Research Specialized Biocontainment Screening …, 2012)
Screen size: about 340,000 compounds; about 2,100 (0.62%) were called active.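 How the source made its calls: active means first-screen hits whose inhibition reached a set limit at any dose in the follow-up dose series; inconclusive means inhibition above the set first-screen limit but never retested; inactive means the rest.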 Only a sample is shown. Potency and affinity values are given separately.

target: Rac GTPase-activating protein 1 (Homo sapiens) (UniProt Q9H0H5); assay: blockers of MgcRacGAP-driven Rac1 GTP hydrolysis – biochemical, ADP Hunter fluorescence, primary and confirmatory, confirmation (AID 624330); conditions: MgcRacGAP-stimulated Rac1 GTP hydrolysis, at 30 µM, hits give high values, GST-tagged Rac1 F28L mutant substrate;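 further: fluorescence reports GDP produced by GAP-driven GTP hydrolysis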
Sequence (Q9H0H5 whole entry, looked up): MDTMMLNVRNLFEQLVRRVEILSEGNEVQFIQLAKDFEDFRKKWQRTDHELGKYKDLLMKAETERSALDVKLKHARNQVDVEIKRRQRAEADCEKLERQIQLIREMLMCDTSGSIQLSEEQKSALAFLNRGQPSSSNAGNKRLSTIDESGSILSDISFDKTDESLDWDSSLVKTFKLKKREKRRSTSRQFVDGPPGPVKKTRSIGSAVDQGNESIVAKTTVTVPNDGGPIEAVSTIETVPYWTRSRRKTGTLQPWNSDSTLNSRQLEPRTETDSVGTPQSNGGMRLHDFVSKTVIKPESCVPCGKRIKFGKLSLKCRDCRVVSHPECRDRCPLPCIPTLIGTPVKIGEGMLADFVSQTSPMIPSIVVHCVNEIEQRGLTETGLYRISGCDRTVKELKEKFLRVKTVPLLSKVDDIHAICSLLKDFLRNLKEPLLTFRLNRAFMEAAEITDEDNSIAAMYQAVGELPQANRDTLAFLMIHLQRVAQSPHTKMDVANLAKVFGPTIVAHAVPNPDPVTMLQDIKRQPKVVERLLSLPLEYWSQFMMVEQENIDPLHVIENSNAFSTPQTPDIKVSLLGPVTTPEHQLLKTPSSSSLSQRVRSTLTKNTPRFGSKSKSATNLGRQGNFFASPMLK

inhibition, inactive:
O=C(NNC(=O)c1ccc([N+](=O)[O-])cc1)NC1CCCCC1 1.53%
CCCC1NC(=O)c2cccnc2-n2c1nc1ccc(Cl)cc1c2=O (centres undefined) 13.8%
Cc1ccc(C)c(-n2nnc3ccccc3c2=O)c1 2.95%
Cc1ccc(N2C(=O)CCC2=O)c(C)c1 4.77%
Cc1ccc(-n2c(C)cc(=O)cc2C)c(C)c1 6.02%
Cc1ccc(C)c(N2CC(=O)N(c3cc(C)ccc3C)CC2=O)c1 1.32%
COc1ccccc1NC(=O)C(C)n1cnc2c(oc3nc4c(cc32)CCCC4)c1=O (centres undefined) -4.17%
COc1ccc(/C=C2/CCCC(C(=O)C(F)(F)F)=C2O)cc1OC 6.67%
CCOC(=O)C(=O)Nc1cc([N+](=O)[O-])ccc1C 0.69%
COc1cc(C(=O)NCCCc2ccccc2)cc(OC)c1OC 5.75%
Cc1ccc(-c2n[nH]c(=S)n2C)cc1 14.7%
Cc1ccc(-c2cn3c(=S)[nH]nc3s2)cc1 22.2%
Cc1cc(CSc2ccccc2C(=O)O)on1 -2.15%
C/C(=N/NC(=O)c1ccc(-c2ccccc2)cc1)c1cc(O)cc(O)c1 14.9%
CC(=O)Nc1cc(S(=O)(=O)Nc2ccc(C)cc2)c(C)cc1C 11.6%
Cc1cc(C(=O)CCC(=O)N(C)CC(=O)Nc2c(Cl)cccc2Cl)c(C)s1 1.85%
C/C(=N\NS(=O)(=O)c1ccc(Cl)c([N+](=O)[O-])c1)c1cc2ccccc2o1 10.9%
CC(=O)c1ccc2c(c1)C1C=CCC1C(c1ccncc1)N2 (centres undefined) 13%
O=C(O)c1ccc2c(c1)C1C=CCC1C(c1ccncc1)N2 (centres undefined) 9.53%
CCOC(=O)C1Nc2ccc(C)cc2C2C=CCC12 (centres undefined) 10.5%
CCOC(=O)c1ccc2c(c1)C1C=CCC1C(C(=O)OCC)N2 (centres undefined) 12.1%
O=C(C[C@H]1C(=O)N(CCc2ccccc2)C[C@@H]1Cc1ccccc1)Nc1ccc(Br)cc1 12.8%
C[C@H]1c2cccc(O)c2C(O)=C2C(=O)C3(O)C(O)=C(C(N)=O)C(=O)[C@@H](N(C)C)[C@@H]3[C@@H](O)[C@@H]21 (some centres undefined) 1.02%
C=C1c2cccc(O)c2C(=O)C2C(=O)[C@]3(O)C(=O)C(C(N)=O)C(=O)[C@@H](N(C)C)[C@@H]3[C@@H](O)[C@H]12 (some centres undefined) 73.9%
C[C@H]1c2cccc(O)c2C(O)=C2C(=O)[C@]3(O)C(O)=C(C(N)=O)C(=O)[C@@H](N(C)C)C3[C@@H](O)C21 (some centres undefined) 2.79%
CN(C)c1ccc(O)c2c1CC1CC3C(N(C)C)C(=O)C(C(N)=O)=C(O)[C@@]3(O)C(=O)C1=C2O (some centres undefined) 9.88%
CN(C)c1ccc(O)c2c1CC1CC3[C@@H](N(C)C)C(=O)C(C(N)=O)C(=O)[C@]3(O)C(=O)C1C2=O (some centres undefined) 15.3%
C[C@H]1c2cccc(O)c2C(O)=C2C(=O)[C@]3(O)C(O)=C(C(N)=O)C(=O)[C@@H](N(C)C)[C@@H]3[C@@H](O)[C@@H]21 8.18%
CC(=O)Nc1ccc(-c2csc(NCCc3ccccc3)n2)cc1 9.25%
O=C1CN(C(=O)COC(=O)Cc2ccccc2F)c2ccccc2N1 3.02%
Nc1cc(S(=O)(=O)Nc2ccccc2Cl)ccc1N1CCCC1 11.5%
O=C(O)CSc1nnc(CNc2cccc(C(F)(F)F)c2)n1Cc1ccco1 10.8%
COC(=O)CCC(=O)NNC(=O)CCC(=O)Nc1cccc(Cl)c1C 8.78%
COc1ccc(OC)c(-c2csc(NC(=O)CSc3ccc(Br)cc3)n2)c1 5.11%
CCn1c(=O)n(CC)c2cc(N3CCCC3)c(NC(=O)c3cccc(OC)c3)cc21 8.3%
CCn1c(=O)n(CC)c2cc(N3CCCC3)c(NC(=O)c3cccc(C)c3)cc21 11.6%
COc1cccc(C(=O)Nc2cc3c(cc2N2CCOCC2)n(C)c(=O)n3C)c1 -34.3%
CCn1c(=O)n(CC)c2cc(N3CCCC3)c(NC(=O)c3ccc(F)cc3)cc21 17%
O=C(NCC(c1ccco1)N1CCCCC1)c1cccnc1 (centres undefined) 0.38%
C/C(N)=C(/C#N)C(=O)CSc1nc2ccccc2n1CC(C)C 8.8%
NC(=S)N=Nc1c(O)n(CC(=O)Nc2ccccc2)c2ccccc12 -6.62%
COc1ccc(C(=O)Nc2c(N)nc(SCC(=O)N3CCC(C)CC3)[nH]c2=O)cc1 6.29%
N#Cc1ccsc1NC(=O)C1=COCCO1 10.4%
CN(C)c1ccc(CNCC2CCCO2)cc1 (centres undefined) -6.93%
CN(C)c1ccc(C(=O)NCC2CCCO2)cc1 (centres undefined) -9.43%
CN(CC(=O)Nc1cccc(S(=O)(=O)N2CCOCC2)c1)CC(=O)Nc1ccc(Cl)c(C(F)(F)F)c1 6.95%
C/C(=N\O)C(C)(C)Nc1ccc(Cl)cc1 11.3%
CC(C)C(CO)NC(=O)CC(=O)NC(CO)C(C)C (centres undefined) 5.27%
CN(C)c1ccc(C=NN2CCCCCC2)cc1 -2.87%
CC1CCCC(C)N1/N=C/c1ccc(N(C)C)cc1 (centres undefined) 9.58%
Cc1ccc(C(=O)N2CCN(c3ccc(N4CCOCC4)nn3)CC2)cc1C 5.24%
CCOC(=O)c1c(NC(N)=O)sc(C)c1C 1.42%
CCOC(=O)Nc1sc(C)c(C)c1C(=O)OCC -8.16%
O=c1[nH]c2ccccc2n2c(-c3ccncc3)nnc12 6.75%
O=c1[nH]c2ccccc2n2c(C(F)(F)F)nnc12 5.97%
COC(=O)c1ccc(NC(=O)c2ccc3nc(C)sc3c2)cc1 -0.39%
O=C(Nc1ccc(Cl)cc1)c1ccc2nsnc2c1 -0.42%
COC(=O)c1ccc(NC(=O)c2ccc3nsnc3c2)cc1 2.71%
CC(=O)c1ccc(NC(=O)c2ccc3nc(C)sc3c2)cc1 5.73%
